# Reference: the supplement of paper PMC6522484
# ± gives the standard deviation of the averaged measurements.
# What was measured:
# DLD1 [1] = assay: cell viability (CellTiter-Glo) relative to plate median (fraction of plate median); higher = more viable cells; conditions: 5 µM; treatment time 24 h; reporter: 7TFP
# How it was run: (§1)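 Colorectal cancer cell lines stably carrying lentiviral TCF/Wnt firefly luciferase reporters (7TFP or TCF4/Wnt) were plated in 384-well plates and, 24 h later, given library compounds at a final 5 µM for 24 h. Firefly luciferase or CellTiterGlo luminescence was read on parallel plates with a Tecan F500 reader. Each well's signal was normalised to the plate median in webcellHTS2 (additive, without log transformation). Values are the mean of two independent replicates.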
# HCT116 = assay: as above; conditions: 5 µM; treatment time 24 h; reporter: TCF4/Wnt
# How it was run: as §1
# SW480 [2] = assay: as above; conditions: 5 µM; treatment time 24 h; reporter: 7TFP
# How it was run: as §1
# DLD1 [3] = assay: TCF/Wnt firefly luciferase reporter signal relative to plate median (fraction of plate median); higher = higher Wnt reporter signal; conditions: 5 µM; treatment time 24 h; reporter: 7TFP
# How it was run: as §1
# SW480 [4] = assay: as above; conditions: 5 µM; treatment time 24 h; reporter: 7TFP
# How it was run: as §1
Structure (SMILES),cell viability (DLD1 [1]),cell viability (HCT116),cell viability (SW480 [2]),TCF/Wnt firefly luciferase reporter signal (DLD1 [3]),TCF/Wnt firefly luciferase reporter signal (SW480 [4])
CN1CCN(CCCN2c3ccccc3Sc3ccc(Cl)cc32)CC1,1.02 ± 0.13,0.941 ± 0.098,1.09 ± 0.064,1.03 ± 0.054,0.929 ± 0.042
CC(=O)OC1CCC2(O)CC1(C)CCC1C2CC1(C)C (stereo not given),1.03 ± 0.014,1.06 ± 0.05,1.05,0.9135 ± 0.0064,0.933 ± 0.057
CCCC(CCC)C(=O)O,1.03 ± 0.045,1.09 ± 0.035,0.973 ± 0.052,1.115 ± 0.0071,1.06 ± 0.078
O=c1c(O)c(-c2ccccc2)oc2cc(O)ccc12,1 ± 0.05,1.06 ± 0.057,1.035 ± 0.0071,1.01 ± 0.044,0.925 ± 0.1
NC(=O)c1ncn([C@@H]2O[C@H](CO)[C@@H](O)[C@H]2O)c1N,0.989 ± 0.03,0.947 ± 0.055,0.949 ± 0.04,1 ± 0.012,0.927 ± 0.044
COC(=O)C1=CO[C@@H](O[C@@H]2O[C@H](CO)[C@@H](O)[C@H](O)[C@H]2O)[C@@H]2[C@@H](C)CC(=O)[C@]12O,0.871 ± 0.067,0.88 ± 0.17,0.988 ± 0.06,1.04 ± 0.19,1.08 ± 0.035
COC1=CC(=O)c2c(O)c3c(c(O)c2C1=O)OC1(Oc2c(cc4cc(C)oc(=O)c4c2O)C2OC21)C3O (stereo not given) [Griseorhodin A],1.09 ± 0.11,1.01 ± 0.04,1.05 ± 0.021,0.925 ± 0.057,1.01 ± 0.014
CC[C@H](C)C(=O)O[C@H]1C[C@@H](C)C=C2C=C[C@H](C)[C@H](CC[C@@H]3C[C@@H](O)CC(=O)O3)[C@H]21,1.02 ± 0.086,1.06 ± 0.028,1.035 ± 0.0071,1.02 ± 0.079,1.07 ± 0.021
O=C(O)[C@@H](O)[C@H](O)[C@H](O)[C@@H](O)C(=O)O,0.971 ± 0.023,1.03 ± 0.05,1 ± 0.051,1.06 ± 0.035,1.03 ± 0.028
O=C1NCCN(C(=O)[C@H](Cc2ccccc2)NC(=O)[C@@H]2CCCN2)C1=O [Prolyl-phenylalanyl-diketopiperazine],1.04 ± 0.15,1.02 ± 0.035,1.02 ± 0.021,0.984 ± 0.02,0.918 ± 0.0014
O=C1c2ccccc2C(=O)C1c1ccccc1,1.02,1.02 ± 0.048,1.02,1.12 ± 0.014,1.15 ± 0.071
COc1ccc(CCC(=O)c2c(O)cc(O[C@@H]3O[C@H](CO)[C@@H](O)[C@H](O)[C@H]3O[C@@H]3O[C@@H](C)[C@H](O)[C@@H](O)[C@H]3O)cc2O)cc1O,0.96 ± 0.085,1.01 ± 0.024,0.975 ± 0.036,0.945 ± 0.079,1.04 ± 0.028
NC(=O)c1ccccc1O,1.07 ± 0.014,0.991 ± 0.056,0.972 ± 0.014,0.993 ± 0.096,0.81 ± 0.12
Cc1cc(=O)oc2c(O)c(O)ccc12,0.961 ± 0.17,0.943 ± 0.03,0.925 ± 0.044,0.869 ± 0.08,0.944 ± 0.0071
